These results are taken from PubChem BioAssay AID886 (National Center for Advancing Translational Sciences (NCATS), 2007).

“And” between values parts separate entries of the source, which are not always exact repeats. Equal values may be shown once. About 2,500 (3.4%) of roughly 73,000 compounds were called active. Roughly 7% stayed inconclusive and do not appear here. This is one part of a sample in which actives are shown more often than they occur. Unmarked numbers belong to inactive results. Calls follow the shape of the dose curve; as a rule, active = well fitted inhibition curve with a large enough effect; inconclusive = small, poorly fitted or top-dose-only effect; inactive = no such curve, though single readings can be large or run the other way.
% is scaled to controls: 0 for no effect and ±100 for the full control effect; potency is read from the fitted curve at half-maximal effect.

Sequence of 3-hydroxyacyl-CoA dehydrogenase type-2 (Homo sapiens) (Q99714 whole entry, looked up): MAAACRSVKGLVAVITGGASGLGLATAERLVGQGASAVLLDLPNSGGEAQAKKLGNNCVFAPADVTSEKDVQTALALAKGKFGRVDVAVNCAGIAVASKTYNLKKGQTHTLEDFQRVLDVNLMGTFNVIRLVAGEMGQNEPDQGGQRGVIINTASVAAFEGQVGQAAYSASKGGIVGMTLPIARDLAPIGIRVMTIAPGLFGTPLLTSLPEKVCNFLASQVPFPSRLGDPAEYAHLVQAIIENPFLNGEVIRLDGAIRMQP
Sequence of 3-hydroxyacyl-CoA dehydrogenase type-2 (Homo sapiens) (Q99714 whole entry, looked up): as above

This experiment concerns the target 3-hydroxyacyl-CoA dehydrogenase type-2 (Homo sapiens) (UniProt Q99714). As to the kind of experiment: qHTS Assay for Inhibitors of HADH2 (Hydroxyacyl-Coenzyme A Dehydrogenase, Type II). Also: nearly all actives have a fitted effect of over 60% in size. The note with it: recombinant HADH2, NADH fluorescence, beta-hydroxybutyryl-CoA; series mostly up to 57.1 µM; activity change, negative = inhibition: at the top concentration. The source says:
Assay Overview: NIH Molecular Libraries Screening Centers Network [MLSCN] NIH Chemical Genomics Center [NCGC] Structural Genomics Consortium [SGC] Grant Number: None HADH2: Hydroxyacyl-Coenzyme A dehydrogenase, type II, was supplied by researchers at the Structural Genomics Consortium, Oxford University lab (PI Udo Oppermann). The mitochondrial enzyme 17-hydroxysteroid dehydrogenase type 10 (HSD17-10) previously classified as type II hydroxyacyl-CoA dehydrogenase (HADH2) catalyzes the NAD+ dependent oxidation of a variety of substrates including acyl-CoAs, androgens and neurosteroids as well as bile acids(Shafqat N, Marschall HU, Filling C, et al. Biochemical Journal. 2003;376(Pt 1):49-60). The role in neurodegeneration by binding to amyloid-peptide led to its identification (Oppermann UC, et al FEBS Letters. 1999;451(3):238-242 and Yan SD, et al. Nature. 1997;389(6652):689-695), and mutations in its gene appear to be causative for 2-methyl-3-hydroxybutyryl-CoA dehydrogenase deficiency (Ofman R, et al. American Journal of Human Genetics. 2003;72(5):1300-1307). The enzyme was produced by E.coli fermentation as His-tagged recombinant for the purpose of X-ray structure determination, and had been mass-spectrometry characterized. Inhibition of HADH2 activity was screened by utilizing beta-hydroxybutyryl coenzyme A as an electron donor and NAD+ as an electron acceptor/cofactor. An increase in the fluorescence intensity due to conversion of NAD+ to NADH was used to measure the enzyme activity.
Assay Protocol: Buffer: 100 mM Tris-HCl pH 9.0, containing 0.01 % Tween-20. Reagents/Controls: Buffer in columns 3 and 4 as negative control (no enzyme). Substrate/cofactor solution: 1 mM NAD+ and 90 uM beta-hydroxybutyryl coenzyme A (Sigma-Aldrich, St. Louis, MO) final concentrations dispensed throughout the plate. Enzyme: 20 nM HADH2 final concentration in columns 1, 2, 5-48. Column 1 is neutral (100% activity). Column 2 contained titration of apomorphine (Sigma-Aldrich, A 4393, PubChem CID 2215, top concentration 500 uM, then 1:2 dilution in duplicate) Assay Steps: Three uL of enzyme were dispensed to 1536-well Greiner black solid bottom plates. Compounds and controls (23 nL) were transferred via Kalypsys PinTool. The plates were incubated for 15 min at room temperature, and then 1 uL of substrate/cofactor solution was added to start the reaction. The plates were immediately transferred to and read every 30 seconds for 4 min on ViewLux High-throughput CCD imager (Perkin-Elmer) using 360 nm excitation and 450 nm emission fluorescence protocol. The fluorescence intensity difference between the last and the first time points was used to compute reaction progress.
Regarding `Cc1ccc(S(=O)(=O)c2c(N)n(C)c3nc4ccccc4nc23)cc1`, the Potency was 31.6 µM (active).

Consider `COC(=O)[C@@]1(Cc2ccc(F)cc2)[C@@H]2[C@@H](CC(=O)[C@H]2CC(=O)C(=O)N2CCCC2)CN1C(=O)c1ccccc1`, for which the “activity change, negative = inhibition” value was -3.47%.

Consider `COC(=O)c1ccc(C(NC(=O)OCc2ccccc2)/C(C)=C/[C@@H](C)C(=O)NCc2cc(C)on2)cc1` (stereo partly drawn), for which the “activity change, negative = inhibition” value was 6.01%.

On to `COc1ccc(N)c(C)c1`, for which the “activity change, negative = inhibition” value was -15.2%.

As for `Cc1ccccc1N1CCN(S(=O)(=O)C[C@@]23CC[C@H](C[C@H]2NC(=O)[C@@H](N)CCS(C)(=O)=O)C3(C)C)CC1`, the “activity change, negative = inhibition” value was -9.48%.

On to `Cc1cccc(-n2ncc3c(N4CCc5ccccc54)ncnc32)c1`, for which the Potency was 3.16 µM (active).

Take `CC(=O)Oc1cccc(N2C(=O)C3CC=C(Cl)CC3C2=O)c1` (stereo not drawn): the “activity change, negative = inhibition” value is -2.48%.

As to `CS(=O)(=O)Nc1cccc(-c2cncnc2Nc2ccccc2)c1`, the “activity change, negative = inhibition” value is -11.2%.

As for `CC(C)NC(=O)N1CCC2(CC1)CCN(C(=O)c1cccn1C)CC2`, the “activity change, negative = inhibition” value is -0.373%.

Consider `Cc1cc(C)c2nc3c(c([C@H](O)[C@@H]4CCCCN4)c2c1)CC/C3=C/c1ccc(Cl)cc1`, for which the activity change, negative = inhibition was 12.8% [at 11.4 µM].

Take `CN1CCCc2cc(C#N)c(=O)[nH]c21`: the Potency is 3.16 µM (active).

Turning to `O=C(Nc1cccnc1)c1ccc2c(c1)OCO2`, the “activity change, negative = inhibition” value is -0.811%.

Consider `O=C(O)/C(=C/c1c(C(=O)O)[nH]c2cc(Cl)cc(Cl)c12)c1ccccc1`, for which the “activity change, negative = inhibition” value is -3.85%.

With `CCCc1[nH]nc2c1C(C1CC=CCC1)C(C#N)=C(N)O2` (stereo not drawn), the “activity change, negative = inhibition” value is -5.39%.

As for `C[C@H]1CC[C@H](C(=O)O)N[C@@H]1c1ccc(C#Cc2ccccc2)cc1`, the activity change, negative = inhibition is 4.48% [at 11.4 µM].

`CCOC(=O)c1cc2ccccc2nc1C`: the “activity change, negative = inhibition” value was 3.8%.

For the molecule `O=C(Nc1nc(-c2ccncc2)cs1)C1COc2ccccc2O1` (stereo not drawn), the Potency is 1 µM (active).

As for `O=C(Nc1cc(N2CCOCC2)ncn1)NC1(C(F)(F)F)Oc2ccc(Cl)cc2O1` (stereo not drawn), the Potency was 3.16 µM (active).

For `CCCc1[nH]nc2c1C(c1ccc(OC(=O)c3ccco3)cc1)C(C#N)=C(N)O2` (stereo not drawn), the “activity change, negative = inhibition” value was -4.83%.

With `CC(C)C[C@@H](CC(=O)N[C@@H](CCC(=O)O)CC(=O)O)NC(=O)[C@@H]1CCCC[C@H]1NC(=O)C[C@@H](NC(=O)C[C@H](CO)NC(=O)[C@@H]1CCCC[C@H]1N)C(C)C`, the “activity change, negative = inhibition” value was -24.3%.

Turning to `O=C(NCCc1ccc(Cl)cc1)C1CC(=O)N(C2CCCCC2)C1` (stereo not drawn), the “activity change, negative = inhibition” value was 3%.

For the molecule `CN(C)c1ncc2nc(-c3ccc(F)cc3)c(=O)n(Cc3ccc(F)cc3)c2n1`, the “activity change, negative = inhibition” value is -1.36%.

For the molecule `N#Cc1ccc(CN2CCCC3(CCN(C(=O)c4ccco4)CC3)C2)cc1`, the “activity change, negative = inhibition” value was -3.04%.

Take `COc1cccc(-c2nc(Nc3ccncc3)c3ccccc3n2)c1`: the “activity change, negative = inhibition” value is 9.47%.

Regarding `O=C1C[C@@H](O)[C@@H](O)[C@H]2[C@@H]3C(=O)N(Cc4ccc5c(c4)OCO5)C(=O)[C@@H]3CC[C@H]12`, the activity change, negative = inhibition is -4.62% [at 11.4 µM] and -11.5% [at 11.4 µM].

For the molecule `O=C(CCOc1ccccc1)NCc1ccccc1`, the “activity change, negative = inhibition” value was 11%.

For `O=c1c(-c2ccc(F)cc2)nc2cncnc2n1-c1ccccc1`, the “activity change, negative = inhibition” value is -15.3%.

`COc1ccc(CCn2c(=N)c(C(=O)NCc3ccco3)cc3c(=O)n4cccc(C)c4nc32)cc1`: the “activity change, negative = inhibition” value was 3.86%.

For the molecule `COC(=O)c1cnn2c(C(F)(F)F)cc(-c3ccco3)nc12`, the Potency was 31.6 µM (active).

Turning to `N#Cc1cccc(-c2nc3cnc(N4CCNCC4)nc3n(C3CC3)c2=O)c1`, the “activity change, negative = inhibition” value was 170%.

Take `c1ccc(-c2cn3cccnc3n2)cc1`: the Potency is 12.6 µM (active).

In the case of `Nc1cc(=O)nc(SCc2ccccc2)n1Cc1ccco1`, the “activity change, negative = inhibition” value is -3.38%.

Consider `O=C(O)[C@@H]1[C@@H](C(=O)O)[C@]23C[C@@]2(C(=O)O)[C@]2(C(=O)O)CCC3=C3CCCC312`, for which the activity change, negative = inhibition is 14.2% [at 11.4 µM].

As for `Cc1c(S(=O)(=O)O)ccc(N=Nc2c(O)c(C(=O)O)cc3ccccc23)c1Cl`, the activity change, negative = inhibition was 14% [at 11.4 µM].

With `CCCCn1c(SCC(=O)NCC2CCCO2)nc2ccc(N3CCOCC3)cc2c1=O` (stereo not drawn), the Potency was 10 µM (active).

Take `C#CCC(C(=O)OC)(C(=O)OC)C(C[N+](=O)[O-])c1ccccc1` (stereo not drawn): the activity change, negative = inhibition is 1.44% [at 11.4 µM].

Turning to `O=C1CC(c2cccc(Br)c2)C2=C(CCCC2=O)N1` (stereo not drawn), the “activity change, negative = inhibition” value is 1.13%.

As for `C[C@]12C=CC(=O)C=C1CC[C@@H]1[C@@H]2C(=O)C[C@@]2(C)[C@H]1CC[C@]2(O)C(=O)CO`, the “activity change, negative = inhibition” value is 7.63%.

Take `C#CCCCCCCCCCCCCCCCC(=O)O`: the “activity change, negative = inhibition” value is -6.22%.

For `CC1CCN(C(=O)CSc2ccc3nnc(-c4cccc(F)c4)n3n2)CC1`, the “activity change, negative = inhibition” value was 1.29%.

For the molecule `COc1ccc(C(=O)n2nc(-c3ccc(C)cc3)nc2N)cc1OC`, the Potency is 31.6 µM (active).

For `C[C@@H]1CC[C@H]2[C@H](C)[C@H]3[C@H](C[C@H]4[C@@H]5CC=C6C[C@@H](O)CC[C@@]6(C)[C@@H]5C[C@@H](O)[C@]34C)N2C1`, the activity change, negative = inhibition is -8.91% [at 11.4 µM].

For the molecule `CCn1c(CNC(=O)c2ccc(OC)c(OC)c2)nnc1SCC(=O)Nc1ccccc1`, the “activity change, negative = inhibition” value was 17.2%.

Take `Cc1cc2c(cc1C)NC1=C(N2)O[C@H](c2c[nH]c3ccc(COc4ccccc4)cc23)C1=O`: the activity change, negative = inhibition was 0.634% [at 11.4 µM].

On to `CCc1cc(=O)oc2cc(C)cc(OC(C)C(=O)O)c12` (stereo not drawn), for which the “activity change, negative = inhibition” value was 35.9%.

In the case of `C1CCC2OC2C1` (stereo not drawn), the “activity change, negative = inhibition” value was -5.38%.

Take `O=C(NCc1ccccc1)[C@H]1C[C@@H]1[C@H](NP(=O)(c1ccccc1)c1ccccc1)c1ccccc1`: the “activity change, negative = inhibition” value is -0.196%.

As for `CCCOc1ccc(C2c3c(oc4cc(C)c(C)cc4c3=O)C(=O)N2CCCN2CCOCC2)cc1` (stereo not drawn), the “activity change, negative = inhibition” value was -2.03%.
